Data: PubChem BioAssay (EPA / NIEHS)
Calls of active or inactive are those of the source. Rule for the calls: active = hit-call score of the fitted dose curve at least 0.9, where 1 is the maximum; inactive = score below 0.9.

Assays:
Details in all cases: mRNA level, 48 h; actives raise or lower the signal
[1] = read-out: growth arrest and DNA damage 45 (GADD45A), GADD45A (gene 1647); assay: LTEA_HepaRG_GADD45A: Life Technologies and Expression Analysis (LTEA) Assay for growth arrest and DNA damage 45 (GADD45A) using HepaRG (AID 2283458)
Method in brief: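 Cells plated and cultured 48 h, switched to serum-free induction medium, then dosed for 48 h (100 uM top, half-log dilutions, 0.5% DMSO). RNA was isolated and transcript measured by Fluidigm qRT-PCR.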

[2] = read-out: Forkhead box O3 (FOXO3), FOXO3 (gene 2309); assay: LTEA_HepaRG_FOXO3: Life Technologies and Expression Analysis (LTEA) Assay for Forkhead box O3 (FOXO3) using HepaRG (AID 2283459)
Method in brief: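 Differentiated human HepaRG cells in serum-free induction medium were exposed in duplicate for 48 h to eight half-log concentrations up to 100 uM in 0.5% DMSO. FOXO3 mRNA was quantified by qRT-PCR, normalized to ACTB, GAPDH and POLR2A, with bidirectional fitting versus DMSO.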

[3] = read-out: ABC Transporter (ABCB1), ABCB1 (gene 5243); assay: LTEA_HepaRG_ABCB1: Life Technologies and Expression Analysis (LTEA) Assay for ABC Transporter (ABCB1) using HepaRG (AID 2283460)
Method in brief: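 Differentiated human HepaRG cells, plated 48 h then switched to serum-free induction medium, were exposed in duplicate to eight half-log concentrations up to 100 uM in 0.5% DMSO for 48 h. ABCB1 mRNA was measured by TaqMan qRT-PCR, normalized to ACTB/GAPDH/POLR2A.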

[4] = read-out: growth arrest and DNA damage 45 (GADD45B), GADD45B (gene 4616); assay: LTEA_HepaRG_GADD45B: Life Technologies and Expression Analysis (LTEA) Assay for growth arrest and DNA damage 45 (GADD45B) using HepaRG (AID 2283461)
Method in brief: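 Differentiated HepaRG cells, plated 48 h then switched to serum-free induction medium, were exposed 48 h in duplicate to eight half-log concentrations from 100 uM in 0.5% DMSO; mRNA quantified by qRT-PCR, normalized to ACTB/GAPDH/POLR2A, bidirectional fit versus DMSO.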

[5] = read-out: ABC Transporter (ABCC3), ABCC3 (gene 8714); assay: LTEA_HepaRG_ABCC3: Life Technologies and Expression Analysis (LTEA) Assay for ABC Transporter (ABCC3) using HepaRG (AID 2283462)
Method in brief: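 HepaRG cells in serum-free induction medium were exposed for 48 h in duplicate to 8-point half-log concentrations topping at 100 uM in 0.5% DMSO. ABCC3 mRNA was measured by qRT-PCR normalized to ACTB, GAPDH and POLR2A, with bidirectional fitting versus DMSO.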

[6] = read-out: ABC Transporter (ABCB11), ABCB11 (gene 8647); assay: LTEA_HepaRG_ABCB11: Life Technologies and Expression Analysis (LTEA) Assay for ABC Transporter (ABCB11) using HepaRG (AID 2283463)
Method in brief: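 Differentiated human HepaRG cells were exposed for 48 h in serum-free induction medium to eight half-log concentrations up to 100 uM in 0.5% DMSO. ABCB11 mRNA was quantified by qRT-PCR, normalized to ACTB, GAPDH and POLR2A, and fitted bidirectionally versus DMSO.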

[7] = read-out: ABC Transporter (ABCC2), ABCC2 (gene 1244); assay: LTEA_HepaRG_ABCC2: Life Technologies and Expression Analysis (LTEA) Assay for ABC Transporter (ABCC2) using HepaRG (AID 2283464)
Method in brief: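 HepaRG cells were plated 48 h, switched to serum-free induction medium, then exposed in duplicate for 48 h to 8 concentrations (top 100 uM, half-log steps, 0.5% DMSO). ABCC2 mRNA was measured by qRT-PCR normalized to ACTB/GAPDH/POLR2A; bidirectional fitting versus DMSO.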

[8] = read-out: Broad substrate specificity ATP-binding cassette transporter ABCG2 (Homo sapiens) (UniProt Q9UNQ0); assay: LTEA_HepaRG_ABCG2: Life Technologies and Expression Analysis (LTEA) Assay for ABC Transporter (ABCG2) using HepaRG (AID 2283465)
Method in brief: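 Differentiated HepaRG cells in serum-free induction medium were exposed for 48 h, in duplicate, to eight half-log concentrations up to 100 uM in 0.5% DMSO. ABCG2 mRNA was measured by TaqMan qRT-PCR, normalized to ACTB, GAPDH and POLR2A, and fitted bidirectionally versus DMSO.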

[9] = read-out: ATP-citrate lyase (ACLY), ACLY (gene 47); assay: LTEA_HepaRG_ACLY: Life Technologies and Expression Analysis (LTEA) Assay for ATP-citrate lyase (ACLY) using HepaRG (AID 2283466)
Method in brief: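 Differentiated human HepaRG cells in serum-free induction medium exposed 48 h, in duplicate, to eight half-log concentrations from 100 uM top in 0.5% DMSO; ACLY mRNA measured by qRT-PCR, normalized to ACTB, GAPDH, POLR2A, fitted bidirectionally versus DMSO.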

[10] = read-out: Peroxisomal acyl-coenzyme A oxidase 1 (ACOX1) gene, ACOX1 (gene 51); assay: LTEA_HepaRG_ACOX1: Life Technologies and Expression Analysis (LTEA) Assay for Peroxisomal acyl-coenzyme A oxidase 1 (ACOX1) gene using HepaRG (AID 2283467)
Method in brief: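 Differentiated human HepaRG cells were exposed in duplicate for 48 h in serum-free induction medium to eight half-log concentrations up to 100 uM in 0.5% DMSO. ACOX1 mRNA was then quantified by TaqMan qRT-PCR, normalized to ACTB, GAPDH and POLR2A.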

Measured: outcome

Broad substrate specificity ATP-binding cassette transporter ABCG2 (Homo sapiens), sequence (Q9UNQ0 whole entry, looked up): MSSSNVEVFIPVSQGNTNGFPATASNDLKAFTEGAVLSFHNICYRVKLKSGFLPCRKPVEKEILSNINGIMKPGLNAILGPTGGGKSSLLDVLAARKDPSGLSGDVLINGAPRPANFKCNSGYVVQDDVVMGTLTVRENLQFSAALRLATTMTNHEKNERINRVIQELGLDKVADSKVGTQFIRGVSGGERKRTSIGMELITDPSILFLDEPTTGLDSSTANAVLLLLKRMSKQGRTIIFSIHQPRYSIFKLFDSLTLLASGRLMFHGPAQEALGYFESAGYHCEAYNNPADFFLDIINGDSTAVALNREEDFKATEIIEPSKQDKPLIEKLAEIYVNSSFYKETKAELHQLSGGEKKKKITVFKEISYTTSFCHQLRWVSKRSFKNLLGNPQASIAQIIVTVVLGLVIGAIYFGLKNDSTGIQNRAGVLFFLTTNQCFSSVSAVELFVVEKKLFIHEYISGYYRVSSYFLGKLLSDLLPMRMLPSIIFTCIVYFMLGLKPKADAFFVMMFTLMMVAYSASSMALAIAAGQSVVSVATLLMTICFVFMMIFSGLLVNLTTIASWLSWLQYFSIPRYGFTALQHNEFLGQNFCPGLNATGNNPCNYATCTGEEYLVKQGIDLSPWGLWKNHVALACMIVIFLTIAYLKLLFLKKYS

O=C(O)c1ccc([N+](=O)[O-])cc1
inactive: all assays above
